From PubChem BioAssay AID1159580 (chemical genetic matrix, 2015)
Hit rate of the full screen: of about 5,500 compounds, about 2,000 (36%) were called active. About 18% were inconclusive and are not listed. Rule as the data show it: active = normalized growth mostly below about 0.91 (no sharp cut-off); inconclusive = no clear call, values can overlap the other calls; inactive = mostly above about 0.92. Some of the results follow.

Assay: chemical genetic growth profiling, strain panel (AID 1159580);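 also: tested at 20 µM; growth read once vehicle control cultures reached saturation at 30 °C; 1 = growth at the plate median or of vehicle wells; lower values mean less growth of the strain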
Settings: S. cerevisiae deletion strains, growth OD

Measured: normalized growth

N#C/C(=N/Nc1ccc(F)cc1)S(=O)(=O)c1ccc(Cl)cc1
inactive: locus YAR019C, strain CDC15, hits give low values 0.976 | locus YBL105C, strain PKC1, hits give low values 0.97 | locus YBR135W, strain CKS1, hits give low values 0.965 | locus YBR136W, strain MEC1, hits give low values 0.969 | locus YBR160W, strain CDC28, hits give low values 0.965 | locus YDL017W, strain CDC7, hits give low values 0.972 | locus YDL028C, strain MPS1, hits give low values 0.971 | locus YDL101C, strain DUN1, hits give low values 0.974 | locus YDL108W, strain KIN28, hits give low values 0.957 | locus YDL132W, strain cdc53, hits give low values 0.966 | locus YDL214C, strain PRR2, hits give low values 0.94 | locus YDR052C, strain DBF4, hits give low values 0.964 | locus YDR054C, strain cdc34, hits give low values 0.976 | locus YDR226W, strain ADK1, hits give low values 0.963 | locus YDR477W, strain SNF1, hits give low values 0.961 | locus YER123W, strain YCK3, hits give low values 0.922 | locus YER133W, strain GLC7, hits give low values 0.968 | locus YFL009W, strain cdc4, hits give low values 0.978 | locus YFL029C, strain CAK1, hits give low values 0.973 | locus YFR003C, strain YPI1, hits give low values 0.974 | locus YFR019W, strain FAB1, hits give low values 0.912 | locus YFR028C, strain CDC14, hits give low values 0.959 | locus YGR040W, strain KSS1, hits give low values 0.94 | locus YGR052W, strain FMP48, hits give low values 0.952 | locus YGR092W, strain DBF2, hits give low values 0.912 | locus YHR030C, strain SLT2, hits give low values 0.982 | locus YHR079C, strain IRE1, hits give low values 0.993 | locus YHR082C, strain KSP1, hits give low values 0.994 | locus YHR205W, strain SCH9, hits give low values 0.907 | locus YIL147C, strain SLN1, hits give low values 0.976 | locus YJL095W, strain BCK1, hits give low values 0.926 | locus YJL128C, strain PBS2, hits give low values 0.942 | locus YJL157C, strain FAR1, hits give low values 0.953 | locus YJR016C, strain ILV3, hits give low values 0.977 | locus YJR066W, strain TOR1 (second series), hits give low values 0.924 | locus YJR066W, strain TOR1, hits give low values 0.996 | locus YKL048C, strain ELM1, hits give low values 0.932 | locus YKL067W, strain YNK1, hits give low values 0.96 | locus YKL101W, strain HSL1, hits give low values 0.93 | locus YKL193C, strain SDS22, hits give low values 0.978 | locus YKL203C, strain TOR2, hits give low values 0.99 | locus YLR113W, strain HOG1, hits give low values 0.941 | locus YLR133W, strain CKI1, hits give low values 0.942 | locus YLR403W, strain SFP1, hits give low values 0.899 | locus YML070W, strain DAK1, hits give low values 0.939 | locus YMR001C, strain CDC5, hits give low values 0.975 | locus YMR205C, strain PFK2 (second series), hits give low values 0.96 | locus YMR277W, strain FCP1, hits give low values 0.979 | locus YNL006W, strain LST8, hits give low values 0.989 | locus YNL020C, strain ARK1, hits give low values 0.946 | locus YNL161W, strain CBK1, hits give low values 0.966 | locus YNL183C, strain NPR1, hits give low values 0.988 | locus YNL207W, strain RIO2, hits give low values 0.969 | locus YNL222W, strain SSU72, hits give low values 0.977 | locus YNL307C, strain MCK1 (second series), hits give low values 0.912 | locus YOL078W, strain AVO1, hits give low values 0.97 | locus YOL136C, strain PFK27, hits give low values 0.905 | locus YOR061W, strain CKA2, hits give low values 0.979 | locus YOR119C, strain RIO1, hits give low values 0.998 | locus YOR231W, strain MKK1, hits give low values 0.953 | locus YOR329C, strain SCD5, hits give low values 0.975 | locus YPL031C, strain PHO85, hits give low values 0.954 | locus YPL153C, strain RAD53, hits give low values 0.956 | locus YPL204W, strain HRR25, hits give low values 0.904 | locus YPL209C, strain IPL1, hits give low values 0.975 | locus YPL256C, strain CLN2, hits give low values 1.01 | locus YPR025C, strain CCL1, hits give low values 0.974 | locus YPR106W, strain ISR1, hits give low values 0.975 | locus YPR111W, strain DBF20, hits give low values 0.969 | strain NNK1, hits give low values 0.972 | strain TSCII, hits give low values 0.966
